Source: PubChem BioAssay (NCI)
This is part of a sample that, as a whole, favours compounds with a hit. Of some 79,000 tested, about 15% had one in any assay. A number with no mark means an inactive call. Activity calls are given as the source filed them. Rule as the data show it: active = growth inhibition above about 70%; inactive = the rest.

What was measured:
[1] = NCI Yeast Anticancer Drug Screen. Data for the rad50 strain (AID 155);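 also: 0% = growth of vehicle-only cultures of the same strain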; settings: S. cerevisiae rad50 strain growth inhibition, stronger effect = higher value
Summary of the method: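 Compounds were tested on a yeast strain with an engineered DNA damage repair alteration; the reported value is growth inhibition normalised to vehicle treatment.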

[2] = NCI Yeast Anticancer Drug Screen. Data for the mec2-1 strain (AID 157); settings: S. cerevisiae mec2-1 strain, stronger effect = higher value
Summary of the method: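 Test agents were screened against the mec2-1 yeast strain, with defined DNA repair or cell cycle alteration. Growth was scored as inhibition against vehicle-only controls.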

[3] = NCI Yeast Anticancer Drug Screen. Data for the sgs1 mgt1 strain (AID 161);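 also: 0% = growth of cultures given vehicle only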; settings: S. cerevisiae sgs1 mgt1 strain, stronger effect = higher value
Summary of the method: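 Mutant yeast exposed to compound; growth scored against vehicle-only wells.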

[4] = NCI Yeast Anticancer Drug Screen. Data for the cln2 rad14 strain (AID 165);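 also: 0% = growth equal to vehicle treated cultures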; settings: S. cerevisiae cln2 rad14 strain, stronger effect = higher value
Summary of the method: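 Growth of compound-exposed yeast (cln2 rad14 genotype) measured and expressed as inhibition relative to vehicle.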

[5] = NCI Yeast Anticancer Drug Screen. Data for the bub3 strain (AID 167); settings: S. cerevisiae bub3 mutant strain, stronger effect = higher value
Summary of the method: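 Growth of a checkpoint-deficient yeast mutant is measured after compound exposure. Values represent inhibition relative to vehicle.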

[6] = NCI Yeast Anticancer Drug Screen. Data for the mlh1 rad18 strain (AID 175); settings: S. cerevisiae mlh1 rad18 strain growth inhibition, stronger effect = higher value
Summary of the method: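 In this whole-cell yeast screen, a strain with altered DNA damage repair is challenged with compound, and its growth is measured against matched vehicle-treated controls.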

[7] = at 5.0 µM (retest, dose inferred, filed as 0.5)
[8] = at 50.0 µM (retest, dose inferred, filed as 5.0)

Compound | growth inhibition [1, 7] | growth inhibition [1, 8] | growth inhibition ([1]; at 50.0 µM) | growth inhibition [2, 7] | growth inhibition [2, 8] | growth inhibition ([2]; at 50.0 µM) | growth inhibition [3, 7] | growth inhibition [3, 8] | growth inhibition ([3]; at 50.0 µM) | growth inhibition [4, 7] | growth inhibition [4, 8] | growth inhibition ([4]; at 50.0 µM) | growth inhibition [5, 7] | growth inhibition [5, 8] | growth inhibition ([5]; at 50.0 µM) | growth inhibition [6, 7] | growth inhibition [6, 8] | growth inhibition ([6]; at 50.0 µM)
Cc1cc(NCCCCCCNc2cc(C)nc3cc(N(C)C)ccc23)c2ccc(N(C)C)cc2n1 | 11% | 90% (active) | 68.5% | 0% | 96% (active) | 85.2% (active) | 9% | 95% (active) | 26.7% | 8% | 79% (active) | 13% | -7% | 96% (active) | 1.15% | 7% | 92% (active) | 7.45%
CCOc1c(N=Nc2ccc(OC)cc2)c(-c2ccccc2)nn1C(N)=S | 4% | 36% | 12.3% | -2% | 34% | 38% | 10% | 73% (active) | 25.8% | 6% | 9% | 3.1% | 3% | 71% (active) | 70.2% (active) | 0% | 27% | 23.9%
Oc1ccc(-c2ccccc2)cc1Cl | -1% | 98% (active) | 99.2% (active) | -12% | 99% (active) | 99.7% (active) | -3% | 99% (active) | 99.7% (active) | -11% | 98% (active) | 97.5% (active) | -23% | 98% (active) | 99.4% (active) | -5% | 99% (active) | 99% (active)
CC[Si](CC)(CC)c1ccc(CCNCCS)s1 | -1% | 96% (active) | 97.4% (active) | 32% | 99% (active) | 98.7% (active) | 52% | 98% (active) | 98.2% (active) | 8% | 97% (active) | 98% (active) | 19% | 99% (active) | 98.4% (active) | 49% | 97% (active) | 98.3% (active)
CN(C)CCCN=c1c2ccccc2n(O)c2ccccc12 | -8% | -6% | -27.9% | -16% | -19% | -6.95% | -16% | -3% | -32.5% | 22% | 20% | 24.7% | -4% | -20% | -9.35% | -20% | -16% | 8.3%
COc1ccc2c(Cc3ccc(Cl)cc3)cncc2c1O | 5% | 91% (active) | 98.1% (active) | 14% | 97% (active) | 99.2% (active) | 15% | 96% (active) | 97.2% (active) | 2% | 87% (active) | 99% (active) | 10% | 93% (active) | 99% (active) | 21% | 96% (active) | 99.1% (active)
CCCCCCCCCCCCCCCCCCNC(=S)/N=C/c1c(O)cc(C)oc1=O | 1% | 15% | 16.1% | 8% | 38% | -13.7% | -15% | 8% | 57% | 7% | -13% | -30.1% | -2% | -8% | 18.9% | 10% | 29% | 15.9%
Cc1cc(Cc2ccc(Cl)cc2)ccc1O | 0% | 99% (active) | 56.4% | -8% | 99% (active) | 46.1% | 2% | 99% (active) | 99.2% (active) | -13% | 99% (active) | 51.9% | -19% | 99% (active) | 56.4% | 6% | 99% (active) | 47.9%
CC(=O)Nc1c([N+](=O)[O-])cc2c3c(cccc13)C=C2 | 3% | 77% (active) | 24.8% | 1% | 47% | 16.1% | 6% | 56% | 9.8% | 6% | 77% (active) | 74.9% (active) | 3% | 23% | -17.2% | 31% | 94% (active) | 67.8%
O=C(Nc1ccc(C(F)(F)F)cc1[N+](=O)[O-])C(=O)C(C(=O)c1ccc2ccccc2c1)C1OC(=O)c2ccccc21 (configuration not stated) | 26% | 26% | 2.05% | 10% | 10% | 4.85% | 8% | 8% | 13.9% | 15% | 15% | -28.6% | 9% | 9% | 22.7% | 10% | 10% | 10.2%
COc1ccc2c(c1)CCC/C2=N\NS(=O)(=O)c1c(C)cc(C)cc1C | 15% | 59% | 26.2% | 16% | 60% | -43.2% | 16% | 38% | 37.1% | 8% | 68% | 73.5% (active) | 11% | 52% | 54.8% | 26% | 75% (active) | 5.7%
Cc1cccc(N=Nc2ccc(O)cc2)c1 | -152% | 98% (active) | 99.6% (active) | -58% | 98% (active) | 99.5% (active) | -71% | 98% (active) | 99.4% (active) | -71% | 98% (active) | 98.6% (active) | -72% | 97% (active) | 98.5% (active) | -154% | 98% (active) | 99.3% (active)
CCCCCCCCCCCCNCc1ccc2c(c1)OCO2 | 98% (active) | 96% (active) | 98.8% (active) | 99% (active) | 97% (active) | 99.1% (active) | 99% (active) | 96% (active) | 57.8% | 99% (active) | 96% (active) | 95.9% (active) | 99% (active) | 95% (active) | 98.7% (active) | 99% (active) | 95% (active) | 99% (active)
CCCOC1=C(Cl)C(=O)c2cccc([N+](=O)[O-])c2C1=O | 94% (active) | 98% (active) | 99.5% (active) | 97% (active) | 99% (active) | 99.5% (active) | 81% (active) | 99% (active) | 99.4% (active) | 20% | 99% (active) | 99% (active) | 97% (active) | 99% (active) | 99.5% (active) | 93% (active) | 98% (active) | 99.1% (active)
O=C1CSC(=S)N1Cc1ccccc1Cl | 15% | 93% (active) | 98.9% (active) | 6% | 97% (active) | 96.2% (active) | 11% | 98% (active) | 97.9% (active) | 2% | 81% (active) | 97.3% (active) | -1% | 94% (active) | 95.2% (active) | 11% | 98% (active) | 99% (active)
CC(C)C1=CC23CCC4C(C)(C(=O)O)CCCC4(C)C2CC1C1C(=O)C=CC(=O)C13 (configuration not stated) | 86% (active) | 93% (active) | 94.3% (active) | 81% (active) | 97% (active) | 96.3% (active) | 82% (active) | 97% (active) | 90.2% (active) | 75% (active) | 96% (active) | 62% | 91% (active) | 96% (active) | 96.9% (active) | 88% (active) | 97% (active) | 55.4%
Clc1ccc(C2SCc3nc4ccccc4n32)c(Cl)c1 (configuration not stated) | -7% | 96% (active) | 99% (active) | -6% | 97% (active) | 99.1% (active) | 4% | 95% (active) | 99.2% (active) | -17% | 98% (active) | 97.9% (active) | 9% | 96% (active) | 98.7% (active) | -10% | 94% (active) | 71.9% (active)
CCCC(c1ccc(O)cc1)c1ccc(O)cc1 | 1% | 98% (active) | 99.5% (active) | -5% | 99% (active) | 99.5% (active) | -1% | 95% (active) | 99.4% (active) | 12% | 96% (active) | 99.2% (active) | 1% | 97% (active) | 99.5% (active) | 0% | 96% (active) | 99.5% (active)
COc1ccc2c(C)cc(N/N=C/c3cccc(C)n3)nc2c1 | -1% | 4% | 75.1% (active) | -2% | 8% | 31.2% | 4% | 28% | 97.4% (active) | 5% | 5% | 19.1% | -4% | -4% | 22.2% | -5% | 19% | 28.8%
